From PubChem
Peg3 promoter: inhibitors of Peg3 promoter. HeLa PEG-Prom luciferase reporter, luminescence, overnight. inhibition, % at 20 µM. hit rate 1.7% among 360,000;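 active means inhibition of at least 50% at 20 µM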
HIF-2a block: inhibitors of HIF-2a. 786-0 RCC cells HIF-2a reporter, luciferase luminescence, overnight. inhibition, % at 18.8 µM. hit rate 0.72% among 360,000. AID 624352;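 active means inhibition of the luminescence signal of 40% or more relative to plate controls, in a single-dose primary screen at 18.75 µM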
CHOP inh: blocks CHOP induction under ER stress; CHO-K1 CHOP-promoter luciferase, tunicamycin-induced, 15-18 h; inhibition, % at 10 µM; hit rate 3.8% among 220,000;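 active means compounds that reduced the stress-induced luciferase reporter signal by more than about 70% of percent inhibition, limit read from the data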;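 further: 0% = tunicamycin plus vehicle and 100% = wells without tunicamycin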
CF NFkB inh: blocks PAF-induced NF-kB reporter in cystic fibrosis cells; KKLEB NF-kB-GFP reporter, GFP fluorescence overnight; inhibition, % at 5 µM; hit rate 0.86% among 360,000;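 active means at least 50% inhibition at 5 µM, scaled per plate between neutral and stimulator controls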;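 further: PAF is a Pseudomonas aeruginosa culture filtrate used as stimulus; plate controls were PAF-stimulated DMSO wells for no effect and unstimulated DMSO wells for full effect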
KKLEB tox: reduces viability of KKLEB cystic fibrosis airway cells; hit rate 0.36% among 360,000; KKLEB CF airway cells viability, ATPlite luminescence, overnight; active compounds read low; cells stimulated with P. aeruginosa culture filtrate; activity change (cytotoxicity), % at 5 µM;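 active means corrected activity change at or below -50% at 5 µM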
MITF TRPM1 inh: inhibitors of MITF-driven TRPM1 promoter in melanoma cells; inhibition, % at 12.5 µM; AID 488899; SK-MEL-5 TRPM1 promoter luciferase, 24 h; hit rate 0.83% among 330,000;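 active means mean inhibition across replicates of 60% or more, whatever share of single replicates reaches that level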
* marks the source's active call; other numbers are inactive results; / = no result shown. A selection: hits, their analogues and other compounds. The true share with any hit is near 4.3%.

SMILES | Peg3 promoter | HIF-2a block | CHOP inh | CF NFkB inh | KKLEB tox | MITF TRPM1 inh
CNc1nc(-c2ccc3c(c2)CCN3S(=O)(=O)c2ccccc2)c(C)s1 | 12 | 13 | 60 | 3 | 4 | 9
O=C(N/N=C/c1cc2ccccc2nc1Cl)/C(=C/c1cccs1)NC(=O)c1ccccc1 | 66* | 18 | 19 | -30 | 10 | 10
COc1ccc(/C=C/C(=O)NC(=S)NNC(=O)c2cc(OC)c(OC)c(OC)c2)cc1 | 15 | 11 | 89* | 11 | -1 | 11
O=Nc1c(O)n(Cc2ccc(Cl)cc2Cl)c2ccccc12 | 39 | 27 | 87* | 37 | 14 | 12
CO[C@H]1CC[C@@]2(C)[C@@H](CC[C@@H]3[C@@H]2CC[C@@]2(C)[C@H]3C[C@H](C(=O)N[C@@H](CCCN=C(N)N)C(=O)NCC(=O)N[C@@H](CC(=O)O)C(N)=O)O[C@]23CCCO3)C1 | -22 | 6 | / | -5 | 15 | 1
CSc1ccccc1OCc1cc(C(=O)N(C)Cc2ccncn2)no1 | -235 | -249 | / | -2 | 10 | -116
Cc1c(-c2nc(N)nc(Nc3ccccc3F)n2)oc2ccccc12 | -228 | -308 | 71* | -6 | 2 | -117
O=C(Nc1nnc(SCc2ccccn2)s1)C1CC(=O)N(c2ccc(F)cc2)C1 (stereo unspecified) | 14 | 7 | / | -6 | -4 | 4
N#Cc1ccc(N=c2ssnc2Cl)cc1 | -25 | -25 | 86* | -10 | -1 | -2
CCCC/C(O)=C1\C(=O)CCCC1=NCCc1c(C)[nH]c2ccccc12 | -1 | -3 | 19 | -4 | -4 | -12
Cc1nn(Cc2ccccc2)c(C)c1NC(=O)c1noc2c1CCc1ccccc1-2 | 8 | -7 | 86* | -5 | -2 | -3
CC1=CN2C(=N)/C(=C/c3ccc(Sc4ccc(Cl)cc4)o3)C(=O)N=C2S1 | -20 | -27 | 77* | 30 | -20 | 3
COc1cc2c(c(OC)c1OC)-c1ccc(OC)c(=O)cc1C(NC(C)=O)CC2 (stereo unspecified) | -14 | 25 | / | 42 | -26 | 66*
Cc1cccn2cc(-c3ccc(S(=O)(=O)N4CCOCC4)cc3)nc12 | 11 | -4 | 71* | -11 | 11 | -1
CSc1ccc(CNc2ccc(C)c(C)c2)cc1 | -226 | -313 | 92* | -1 | 10 | -79
CC1(C(=O)NS(=O)(=O)c2cccc(F)c2)CCN1C(=O)c1ccccc1 (stereo unspecified) | 1 | -1 | / | 5 | -11 | /
CCN(CC)S(=O)(=O)c1cc(NC(=O)CN2C(=O)NC(C)(c3ccccc3)C2=O)ccc1C (stereo unspecified) | 18 | 11 | / | 4 | 0 | 4
CC(=O)N1c2ccc(S(=O)(=O)N3CCCCC3)cc2CC1C(=O)Nc1ccc(F)cc1C (stereo unspecified) | 28 | 21 | / | -14 | -2 | 12
CC1(C)Cc2c(sc(NC(=O)c3ccc(C(=O)c4ccccc4)cc3)c2C#N)C(C)(C)N1 | 16 | -1 | / | -5 | -10 | 8
CCOC(=O)C1CCCN(C(=O)c2cc(F)ccc2C)CC1 (stereo unspecified) | 15 | 6 | / | 5 | 1 | /
COc1cccc(-c2nc(CS(=O)(=O)CC(=O)Nc3cc(C)ccc3C)c(C)o2)c1 | 14 | 3 | 77* | -10 | 1 | 9
O=C(CC(=O)c1cc(Cl)ccc1O)c1ccccc1 | -195 | -294 | 110* | -28 | 0 | -16
COc1ccc(N/N=C/c2c(C(=O)O)ccc3ccccc23)cc1 | 38 | -91 | 96* | 13 | -13 | /
O=C(c1ccc2c(=O)n(Cc3ccc4c(c3)OCO4)c(=S)[nH]c2c1)N1CCCCC1 | 13 | 11 | 92* | 11 | -12 | 8
Cc1nnc(NC(=O)c2ccc(S(=O)(=O)N3CCc4ccccc4C3)cc2)o1 | 7 | 14 | 15 | 9 | -12 | -13
CCCC(=O)Nc1cc(-c2nn(C)c(=O)c3ccccc23)ccc1N1CCCCC1 | 13 | 27 | / | -21 | -12 | 2
O=C(O)c1cccc(N/N=C/c2ccc(F)c(F)c2)c1 | -66 | -61 | 16 | 6 | 5 | 19
Cc1cc(C(=O)N/N=C/c2cc(N=Nc3ccccc3)ccc2O)n[nH]1 | -26 | -132 | 89* | 40 | -18 | 41
O=C(CSc1nc(-c2ccccc2)cc(C(F)(F)F)n1)NCc1ccco1 | 15 | 9 | 12 | -1 | 9 | -15
O=C(/C=C\Nc1ccccc1Br)c1ccc2c(c1)OCO2 | -32 | -28 | 27 | -7 | -75* | 44
